Measured values reported in ChEMBL document CHEMBL1201862, “PubChem BioAssay data set” (2004).
Several values for one entry are separate records, joined by “and”; a condition that tells them apart may be missing. Identical values can stand only once.

Experiment: A High Throughput Confirmatory Assay used to Identify Novel Compounds that Inhibit Mycobacterium Tuberculosis in the absence of Glycerol using Purified and Synthesized Compounds (7).
Format: functional

**Q.** For `CC1CCCN(C(=O)c2ccc(CNc3c(N4CCCCC4)c(=O)c3=O)cc2)C1` (stereo not drawn), which IC90 is on record?
**A.** > 100 µM (active)

**Q.** Which IC90 does the source give for `O=C(c1ccc(CNc2c(N3CCCC3)c(=O)c2=O)cc1)N1CC=C(c2ccccc2)CC1` here?
**A.** > 68.8 µM (active) and > 79.4 µM (active)

**Q.** Which IC90 does the source give for `CC1CCCN(C(=O)C2CCC(CNc3c(N4CCCCC4)c(=O)c3=O)CC2)C1` (stereo not drawn) here?
**A.** > 100 µM (active)

**Q.** For `O=C(C1CCC(CNc2c(N3CCCCC3)c(=O)c2=O)CC1)N1CCCCC1` (stereo not drawn), which IC90 is on record?
**A.** > 100 µM (active)

**Q.** With `CC1CCN(C(=O)c2ccc(CNc3c(N4CCCC4)c(=O)c3=O)cc2)CC1` as the compound, how does the IC90 read?
**A.** > 100 µM (active)

**Q.** For `CC(C)OC(=O)CSc1ncnc2c1cnn2-c1ccccc1`, which IC90 is on record?
**A.** > 100 µM (active)

**Q.** Which IC90 does the source give for `COc1ccc(N2CCN(C(=O)c3ccc(CNc4c(N5CCOCC5)c(=O)c4=O)cc3)CC2)cc1` here?
**A.** > 100 µM (active)

**Q.** With `O=C(NCCc1ccc(Cl)cc1)C1CCC(CNc2c(N3CCCCC3)c(=O)c2=O)CC1` (stereo not drawn) as the compound, how does the IC90 read?
**A.** > 100 µM (active)

**Q.** With `CC1CC(C)CN(C(=O)C2CCC(CNc3c(N4CCCCC4)c(=O)c3=O)CC2)C1` (stereo not drawn) as the compound, how does the IC90 read?
**A.** > 75 µM (active) and > 100 µM (active)

**Q.** With `CC1CC(C)CN(C(=O)c2ccc(CNc3c(N4CCCC4)c(=O)c3=O)cc2)C1` (stereo not drawn) as the compound, how does the IC90 read?
**A.** > 100 µM (active)

**Q.** Which IC90 does the source give for `O=C(NCCc1ccc(Cl)cc1)c1ccc(CNc2c(N3CCOCC3)c(=O)c2=O)cc1` here?
**A.** > 100 µM (active)

**Q.** With `O=C(c1ccc(CNc2c(N3CCCC3)c(=O)c2=O)cc1)N1CCc2ccccc2C1` as the compound, how does the IC90 read?
**A.** > 100 µM (active)

**Q.** With `CC(=O)c1ccc(NC(=O)c2ccc(CNc3c(N4CCOCC4)c(=O)c3=O)cc2)cc1` as the compound, how does the IC90 read?
**A.** > 100 µM (active)
